This is an account of results in PubChem BioAssay (NCATS).

The target in assay [1] is Calcium and integrin-binding protein 1 (Homo sapiens) (UniProt Q99828). The assay can be described thus: Primary qHTS for Identification of Calcium Integrin Binding Protein 1 (CIB1) Competitor (AID 1508620).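 Further: GST tagged CIB1 binding a fluorescein labelled alphaIIb integrin peptide tracer; top concentration of the series differs between compounds.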 The procedure, abridged: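 CIB1-GST (1 uM final) and compound incubated 15 min at room temperature before adding FITC-alphaIIb peptide tracer (100 nM final). Competition for binding read by fluorescence polarization (ex 480, em 540) after another 15 min at room temperature.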
Sequence of Calcium and integrin-binding protein 1 (Homo sapiens) (Q99828 whole entry, looked up): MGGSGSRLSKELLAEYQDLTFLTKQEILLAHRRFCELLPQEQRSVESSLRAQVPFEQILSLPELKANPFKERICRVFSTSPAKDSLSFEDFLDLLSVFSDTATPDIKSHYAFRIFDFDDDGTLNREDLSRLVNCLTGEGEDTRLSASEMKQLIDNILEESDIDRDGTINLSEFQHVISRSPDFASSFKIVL

Assay [2] is described as follows: Primary qHTS for inhibitors of nuclear receptor binding SET domain protein 2 (NSD2) in an isogenic RCH-ACV NSD2 p.E1099K mutant (9B) (AID 1645876; further: nearly all actives have a fitted effect of over 70% in size; further: potency means the concentration at half of the fitted maximal effect). (In general: qHTS replaces the single test concentration by a dilution series.)

“And” between values parts separate entries of the source, which are not always exact repeats. Identical values can stand only once. Results filed as inconclusive are left out. A call without a number means that no potency is given here. Values without a mark were called inactive. The source made the active and inactive calls. The call rests on the fitted dose curve; in most records, active means well fitted inhibition curve with a large enough effect; inconclusive means small, poorly fitted or top-dose-only effect; inactive means flat fitted curve, though single readings scatter. Where a SMILES comes first, the peptide text is derived from it. The star is where a group is joined. AFC = O=c1cc(C(F)(F)F)c2ccc(N*)cc2o1

For the molecule `CC(=O)N[C@@H](Cc1c[nH]c2ccccc12)C(=O)N[C@@H](CCC(=O)O)C(=O)N[C@@H](Cc1cnc[nH]1)C(=O)N[C@@H](CC(=O)O)C(=O)Nc1ccc2c(C(F)(F)F)cc(=O)oc2c1` (Ac-WEHD-{AFC}), the Potency result in assay [1] and in assay [2] was “inactive” in each case.
Regarding `CC(=O)O[C@@](C)(C(=O)/C=C/C(C)(C)O)[C@H]1[C@H](O)C[C@@]2(C)[C@@H]3CC=C4[C@@H](C=C(O)C(=O)C4(C)C)[C@]3(C)C(=O)C[C@]12C`, the Potency result in assay [1] is “inactive”. In addition, the Potency in assay [2] was 502 nM (active).
In the same order, the values of `O=C(CC1C(=O)Nc2ccccc21)OC[C@H]1O[C@@H](OCCc2ccc(O)cc2)[C@H](O)[C@@H](O)[C@@H]1O` (stereo partly drawn) are “inactive” and “inactive”.
With `COc1cc(OC)c(/C=C/S(=O)(=O)Cc2ccc(OC)c(NCC(=O)O)c2)c(OC)c1`, the Potency result in assay [1] was “inactive”. In addition, the Potency in assay [2] was 57.8 nM (active) and 59 nM (active).
With `COC(=O)[C@@H](O)[C@H]1[C@@]2(C)CC3(O)[C@@H](C(=O)[C@H]2O)[C@]24O[C@]25CC(=O)O[C@@H](c2ccoc2)[C@]5(C)CCC4[C@]13C` (stereo partly drawn), the Potency result in assay [1] and in assay [2] was “inactive” in each case.
For `C/C=C/c1cc(OC)c2c(c1)[C@@H](C)[C@@H](c1ccc(O)c(OC)c1)O2`, the Potency result in assay [1] was “inactive”. In addition, in assay [2], the Potency is 8980 nM (active).
As to `Cc1ccccc1C#Cc1ccc(CCC(=O)O)cc1`, the Potency entry in assay [1] and in assay [2] was “inactive” throughout.
Consider `OCCc1ccc(O[C@@H]2O[C@H](CO)[C@@H](O)[C@H](O)[C@H]2O)cc1`, for which the Potency entry in assay [1] and in assay [2] was “inactive” each time.
In the case of `CC1C=CC2CCCCC2C1CCC1CC(O)CC(=O)O1` (stereo not drawn), the Potency entry in assay [1] and in assay [2] was “inactive” each time.
As to `CC(=O)OC[C@@]12C(=O)C[C@@H](C)[C@]3(C[C@@H](c4ccoc4)O[C@H]3OC(C)=O)[C@H]1CCC[C@]21CO1`, the Potency entry in assay [1] was “inactive”. Besides, the Potency in assay [2] is 12600 nM (active).
The like results for `CC(=O)OC1C(c2ccccc2)CCC(c2ccccc2)C1OC(C)=O` (stereo not drawn) were, in that order, “inactive” and “inactive”.
The like results for `C[C@@H]1O[C@@H](OC[C@H]2O[C@@H](OC(CCCCc3ccc(O)cc3)CCc3ccc(O)cc3)[C@H](O)[C@@H](O)[C@@H]2O)[C@H](O)[C@H](O)[C@H]1O` (stereo partly drawn) were, in that order, “inactive” and “inactive”.
As for `OC[C@H]1O[C@@H](O[C@H]2[C@H](OCCc3ccccc3)O[C@H](CO)[C@@H](O)[C@@H]2O)[C@H](O)[C@@H](O)[C@@H]1O`, the Potency entry in assay [1] and in assay [2] was “inactive” in each case.
Consider `C[C@H](N)C(=O)N[C@@H](Cc1ccc(O)cc1)C(=O)N1CCC[C@H]1C(=O)NCC(=O)N[C@@H](CCCCN)C(=O)N[C@@H](Cc1ccccc1)C(N)=O`, for which the Potency entry in assay [1] was “inactive”. In addition, the activity change, negative = viability loss in assay [2] is 0.961% [at 9.23 µM].
`O=C(O[C@H]1[C@@H]2C[C@@H]3OC[C@](O)([C@@H]1Cl)[C@H]2C(O[C@@H]1O[C@H](CO)[C@@H](O)[C@H](O)[C@H]1O)O3)c1ccc(O)c(O)c1` (stereo partly drawn): the Potency entry in assay [1] and in assay [2] was “inactive” in each case.
As to `C=CCC1=C[C@]2(OC)[C@H](C)[C@@H](c3ccc(O)c(OC)c3)O[C@]2(OC)CC1=O`, the Potency result in assay [1] and in assay [2] was “inactive” each time.
As to `CC(=O)OC1C(OC(=O)c2ccccc2)C2C(C)(C)CC(=O)CC2(C)C23CCC(C)(C2)C(O)CC13` (stereo not drawn), the Potency entry in assay [1] and in assay [2] was “inactive” in each case.
Turning to `CCC(O)(C(=O)OCc1ccccc1NC(=O)CCC(=O)O)C(C)O` (stereo not drawn), the Potency result in assay [1] and in assay [2] was “inactive” throughout.
Consider `O=C(OC[C@H]1O[C@H](O[C@]2(CO)O[C@H](CO)[C@@H](O)[C@@H]2O)[C@H](O)[C@@H](O)[C@@H]1O)c1ccccc1`, for which the Potency result in assay [1] and in assay [2] was “inactive” each time.
For `C[C@@H]1O[C@@H](O[C@@H]2[C@@H](O)[C@H](O[C@H]3[C@H](O[C@H]4CC[C@@]5(C)C(CC[C@]6(C)C5CC=C5[C@@H]7CC(C)(C)CC[C@]7(C(=O)O[C@@H]7O[C@H](CO)[C@@H](O)[C@H](O)[C@H]7O[C@@H]7O[C@@H](C)[C@H](O[C@@H]8O[C@@H](C)[C@H](O)[C@@H](O)[C@H]8O)[C@@H](O)[C@H]7O)CC[C@]56C)[C@@]4(C)CO)O[C@H](C(=O)O)[C@@H](O)[C@@H]3O)O[C@H](CO)[C@H]2O)[C@H](O)[C@H](O)[C@H]1O` (stereo partly drawn), the activity change, negative = inhibition in assay [1] was 4.5% [at 12.4 µM]. The activity change, negative = viability loss in assay [2] was -0.268% [at 9.23 µM].
For `C[C@]1(CO)CCC[C@]2(C)C3=C(CCC12)COC3` (stereo partly drawn), the Potency result in assay [1] and in assay [2] was “inactive” throughout.
Consider `C=C1OC2CC(C(=O)O)C=CC2NC1=O` (stereo not drawn), for which the Potency result in assay [1] and in assay [2] was “inactive” in each case.
In the case of `CCC(C)C(=O)OC1CC(O)C23C4OCC5(C(O)CC2C1(C)C(O)O4)C3C(=O)CC1(C)C(c2ccoc2)CC2OC215` (stereo not drawn), the Potency result in assay [1] was “inactive”. In assay [2], the Potency was 399 nM (active).
In the same order, the values of `CC(C)(C)C(=O)CN1C(=O)[C@H](NC(=O)Nc2cccc(C(=O)O)c2)CN(C2CCCCC2)c2ccccc21` are “inactive” and “inactive”.
